The supplement of paper PMC6555819

Assays:
Test in all cases: PBM binding z-score (relative to random genomic background probes); higher = stronger binding; sequences stand for … in GC…GCGATTGACAGCGTAGAATGAAGG
[1] = test system: RARb homodimer (NR concentration 270 nM)
Procedure, shortened: (§1)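 Binding buffer was PBS pH 7.4 with 2% milk, 0.02% Triton X-100, 1 mM DTT, 0.2 mg/mL BSA and 0.4 mg/ml salmon testes DNA. In it, ligand-free nuclear receptor dimers were incubated 1 h on custom Agilent 4×180K protein-binding microarrays carrying double-stranded probes. Antibodies against each partner (one per run) detected binding, and z-scores were calculated against random background probes after regression normalization of scanned fluorescence.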

[2] = test system: RARg:RXRa (NR concentration 270 nM, RXRa partner concentration 90 nM)
Procedure, shortened: as §1

[3] = test system: RARg homodimer (NR concentration 270 nM)
Procedure, shortened: as §1

[4] = test system: RXRa DBDmut IVT, anti-RXR (DBD mutation: RXRa K156A/R161A, NR concentration 90 nM)
Procedure, shortened: as §1

[5] = test system: RXRa homodimer (NR concentration 180 nM)
Procedure, shortened: as §1

[6] = test system: THRa:RXRa (NR concentration 90 nM, RXRa partner concentration 90 nM)
Procedure, shortened: as §1

[7] = test system: THRa homodimer (NR concentration 90 nM)
Procedure, shortened: as §1

[8] = test system: VDR homodimer (NR concentration 270 nM)
Procedure, shortened: as §1

Sequence | PBM binding z-score [1] | PBM binding z-score [2] | PBM binding z-score [3] | PBM binding z-score [4] | PBM binding z-score [5] | PBM binding z-score [6] | PBM binding z-score [7] | PBM binding z-score [8]
ATCTCTAGGTAAAAGTTCAGTGATTCCCGAGGAT | 2.44 | 1.69 | 2.11 | 0.773 | 1.47 | 1.2 | 0.435 | 1.8
ATCGAAAGGTCGTGAGGTTAGTATACAGAAAGGC | 3.14 | 4.88 | 4.09 | 1.9 | 5.43 | 3.2 | 1.07 | 1.84
GCGACTGGGGCATCAGCAGATTACCATAACTTAA | 0.257 | -0.0173 | 0.481 | 0.186 | -0.143 | -0.135 | -0.286 | -0.431
GCAAATAGGTAATACAAGGTGAAAGTCCGATTGT | 0.898 | 0.546 | 0.597 | 0.463 | 0.951 | 4.22 | 0.778 | -0.442
CCTACTGGGCCCCGAAAGGTCATTGATTCAGTGA | 4.21 | 4.35 | 3.23 | -0.457 | 4.99 | 3.04 | 1.03 | 1.81
AGAATGAGGTTACCAAAGATCAGGGGAACGCTTG | 1.08 | 2.1 | 1.75 | 1.25 | 2.79 | 2.87 | 0.753 | 0.0393
ACTATTAGGTGAGACGAGGGCAACCGATAGGTTG | 1.7 | 1.03 | 1.43 | 0.288 | 0.97 | 3.84 | 0.802 | 1.07
TCATATAGATAATACAGGTGAAAGTCGGCATCTA | 0.362 | 0.456 | 0.632 | 2.07 | 1.02 | 0.394 | 0.216 | 0.608
GCGACTGGGGCTTCAGCAGGTTACCATAACTTAA | 0.521 | -0.404 | -0.463 | -0.297 | 0.00147 | 0.733 | -0.0641 | -0.284
TCTATTAGTTGAAGGGCAAACGACGAGTCCGTTT | 1.26 | 0.673 | 0.64 | 1.79 | 1 | 0.493 | 0.286 | 1.91
GATGCTAGGTCAGGTTGGTCAGCTAACGGGTACG | 3.1 | 2.37 | 3.92 | 0.468 | 1.16 | 1.92 | 0.898 | 0.958
AATACAGGGTCACTAGGCCAGTGTAGGTACGAAT | 3.48 | 5.29 | 5.09 | 2.82 | 6.04 | 3.4 | 1.26 | 2.89
CGTCCAAGGTTAGAGAGGTCAGTGAATGCCGAGT | 4.23 | 3.53 | 4.13 | 1.67 | 3.43 | 3.22 | 1.3 | 3.15
CCTTACGGGTCATTCCAGGTTATAGCATCGGAGT | 3.03 | 4.52 | 4.25 | 2.86 | 5.2 | 5.12 | 0.692 | 2.59
GCGACTGGGGCAAAGCAGGTGACCATAAGGTTGG | 0.982 | 0.256 | 0.536 | -0.884 | 0.188 | 2.88 | -0.094 | -0.886
TTACCAAGGTGAAGGTCTTTGATCCCTCTGTAGA | 0.775 | 0.2 | 0.513 | -0.154 | 0.759 | 1.73 | 0.592 | -0.396
ATATGTAAGTTAGCTGGGGTCATTCAGACTAGGC | 3.29 | 3.58 | 2.19 | 1.95 | 5.13 | 4.31 | 3.21 | 4.9
CGTCCAAGGTCAATGCTAGGTCAGTGACAGCATT | 4.95 | 7.61 | 6.78 | 3.65 | 5.25 | 4.63 | 2.99 | 2.97
GCTTGTATATCAAGGTTAAGAAAGACTAAGCTAA | 0.176 | 0.526 | 0.28 | 0.464 | 0.746 | 1.24 | -0.21 | -0.0299

Sequence | PBM binding z-score [1] | PBM binding z-score [2] | PBM binding z-score [3] | PBM binding z-score [4] | PBM binding z-score [5] | PBM binding z-score [6] | PBM binding z-score [7] | PBM binding z-score [8]
GCTTACGGGTCAAAGGTGATAGCATGAATAGAAT | 2.94 | 5.62 | 4.21 | 2.43 | 7.79 | 3.15 | -0.0269 | 1.07
CCAACTAGGTCACGAAAGGTCAAAGTCGAATGAC | 6.02 | 8.03 | 8.57 | 2.76 | 8.76 | 5.44 | 2.87 | 3.88
GTGCCAAGGTGAATAGGTCGTTGATGAGTAGGCG | 1.92 | 2.61 | 1.46 | -0.262 | 1.55 | 1.72 | 0.56 | -0.115
ATCTCTAGGTAAAAGTTCAGTGCATCCCGAGGAT | 2.59 | 1.85 | 1.81 | 0.951 | 1.49 | 1.43 | 0.48 | 2.21
TTACCAAGGTGAGCTGTGGTCGTTGATCCAACTC | 0.173 | 0.108 | -0.154 | -0.592 | 0.152 | 1.78 | -0.136 | -0.783
CAAACTAGGTCACGAAAGGTCAAAGTAGAATGAC | 5.89 | 7.93 | 8.94 | 2.39 | 8.5 | 5.12 | 2.65 | 3.78
CCTGTTAGGTCATGGTCAGCTAATCTACAGTATG | 3.36 | 4.05 | 4.61 | 2 | 2.89 | 3.73 | 2.91 | 0.791
ATCTCTAGGTAACCAAGTTGAGTGAATGCCGAAC | 0.229 | -0.0592 | 0.11 | 0.0229 | 0.0959 | 0.852 | 0.635 | 0.254
CAAACTATGTCAAGGTCAAAGTCGGTTTGTGCCA | 4.39 | 4.59 | 4.75 | 2.54 | 4.98 | 4.03 | 3.78 | 4.25
TCTATTAGTTTAAGGGCAACCGACGAGTCCGTTT | 2.12 | 0.831 | 1.17 | 1.94 | 0.958 | 2.69 | 2.56 | 2.78
ATCGAAAGGTCTACGAGGTGAGTATACACCGTTT | 1.01 | 1.32 | 1.56 | -0.0758 | 1.11 | 2.26 | 0.606 | 0.124
TCTGCTAGGTCAAAGATGGTCAGCTAATCTGCTA | 3.04 | 3.65 | 4.3 | 1.31 | 2.65 | 3.05 | 0.196 | -0.234
GCAGCTAGGTCAACTGATGGTCAGCTAAAGCTCG | 3.08 | 5.02 | 5.33 | 0.798 | 2.52 | 2.6 | 0.305 | -0.435
GCAGACAGGTGAAACGCAGGTAACTCAGGGTGGC | 0.13 | 0.712 | 0.0344 | -0.777 | 0.519 | 1.42 | -0.615 | -0.666
AGTCAAAGTACATCTAGGTAACGTAAGATATGCT | -0.123 | 0.265 | 0.944 | 0.854 | 0.346 | 0.814 | -0.353 | 0.155
TCTCCTAGGTCAACGATGGTCAGCTAATCTGCTA | 3.61 | 4.5 | 5.72 | 1.41 | 3.49 | 3.32 | 1.59 | 0.166
AATACAGGGTCACTAGGCCAGAGTCGGTACGAAT | 3.25 | 5.29 | 4.87 | 2.71 | 5.3 | 3.43 | 1.24 | 2.7
TCATATAGGTAATACAAGTGAAAGTCGGCATCTA | 0.148 | 0.857 | 0.72 | 2.07 | 1.23 | 0.601 | 0.0151 | 0.435
CAAACTAGGTCAAACGTCAAAGTCGAGCCAACCA | 2.99 | 4.6 | 4.53 | 2.28 | 4.16 | 3.13 | 0.831 | 1.04

Sequence | PBM binding z-score [1] | PBM binding z-score [2] | PBM binding z-score [3] | PBM binding z-score [4] | PBM binding z-score [5] | PBM binding z-score [6] | PBM binding z-score [7] | PBM binding z-score [8]
TAGCCTAGGTAAGATCGGGCCAGTATACGCTATA | -0.638 | -0.26 | -0.321 | -1.17 | -0.364 | 1.37 | -0.927 | -0.857
TCTCGGAGGACACGAAGGTCATAGCTTTCCAGAG | 3.93 | 4.04 | 4.13 | 1.41 | 3.28 | 3.55 | 1.66 | 3.09
CCTATTAGTTGACCATAAGGGCAACTGAAGCTCG | 2.04 | 1.5 | 1.31 | 0.724 | 0.69 | 1.99 | 1.28 | 0.824
TCTTGTAGATCAAGCAGGTTAAGACAGCCTGAGT | 0.295 | -0.0241 | -0.105 | 0.547 | 0.368 | 0.23 | -0.66 | -0.155
CGTCCAAGGTCAGCTGGTCAGTGAAAGCGACGTG | 3.87 | 5.3 | 6.1 | 2.64 | 3.99 | 3.46 | 1.76 | 0.478
AGAATGAGGTTAAGCTCAGGGAAACAGAATACAT | 0.601 | 2.43 | 1.72 | 1.26 | 2.59 | 2.67 | 0.503 | -0.00367
ATATGTCGGTTACATCCGGGTCATTCAGGCTATG | 2.58 | 2.37 | 1.71 | 0.511 | 2.45 | 3.31 | 2.52 | 3.41
CCTACTAGGTCAATGGTCAGCTAAAGCAGCTCGC | 3.28 | 3.39 | 4.16 | 1.71 | 2.26 | 2.47 | 0.868 | 0.437
GCGGCTAGGTCAACTGATGGTCAGCTAAAGCTCG | 3.7 | 5.19 | 5.19 | 1.17 | 2.84 | 2.95 | 0.698 | -0.00796
CAGCCTAGGTCAGGGCCATTATAGGAGGAACGTT | 2.66 | 3.08 | 4.01 | 0.265 | 1.84 | 2.07 | 0.505 | -0.15
CGAATTAGGTCAAGGACAGTGAATCTCCGCACGC | 3.29 | 3.94 | 4.46 | 1.46 | 2.97 | 3.53 | 2.81 | 0.373
CCGAATAGGTTATGGGGCATTCAGGCAACGGTGA | 1.11 | 1.06 | 0.917 | 0.132 | 1.31 | 0.696 | -0.0047 | -0.175
AGAACGAGGGCAATGAGGTGATAGCACGGGTGGC | 1.58 | 1.49 | 1.52 | 1.37 | 1.04 | 2.46 | 0.988 | 1.57
TCATATAGGTAAACAGCTGAAAGTCCGTAAGTTA | 0.0749 | 0.25 | 0.0863 | 1.64 | 0.623 | 0.172 | -0.236 | 0.162
TTACCAAGGTGAAAGGTCGTAGATGCACGCCTTG | 2.48 | 4.5 | 2.1 | -0.0824 | 6.49 | 3.42 | 0.581 | 0.0396
ACTAGCAGGCCAAGTTTTGGTCACTCAAACAAAG | 0.74 | 0.448 | 0.546 | -0.286 | -0.0235 | 0.0291 | -0.326 | -0.447
CCTACTGGGCCAAAGGTCATTGAGTCCAATGCTC | 4.88 | 5.8 | 4.63 | 1.78 | 6.07 | 3.57 | 0.746 | 4.9
CCTGCTAGGTCATGGGCAGCTAATCTACAGTATG | 2.79 | 4.04 | 4.39 | 1.05 | 2.83 | 2.89 | 0.639 | -0.0786
